Results published in PubChem BioAssay AID1508600 (Functional Genomics Laboratory (NCATS/FGL), 2020).
Hit rate of the full screen: of about 53,000 sequences, about 3,700 (7%) were called active. Only a selection was taken, and actives are over-represented in it overall. Values without a mark were called inactive.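 The calls were made as follows: active = gene knockdowns whose robust z-score for IL-1 alpha signal is at least 2 or at most -2, so actives lie on both sides; inactive = the rest.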

Assay: Components of the Cytosolic LPS Sensing Pathway: Gene Identification via Genome-wide siRNA Screen;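 also: robust z of the log signal after scaling to non-targeting control siRNA wells of the plate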
Details: RAW264.7 macrophages, IL-1a HTRF, actives lie on both sides, screened at 100 nM (by protocol), cells primed 5 h with Pam3CSK4 first
Procedure, shortened: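 Mouse macrophage line RAW264.7 is transfected with siRNA (100 nM final), grown 48h, primed with TLR ligand Pam3CSK4 5 h and given intracellular LipidA 24 h. IL-1a in supernatant is read by HTRF and viability by luminescence.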

Q: With GGCCCGAAACAAGAAAUCCTT against Ikbke as the sequence, how does the z-score read?
A: 0.957

Q: With GGCUCCUAGCUGUUUCAGUTT against Hormad1 as the sequence, how does the z-score read?
A: -1.62

Q: For GGAUAGCACAGCCCUACAUTT against Kcns1, which z-score is on record?
A: -0.197

Q: With CGAGGUCAAUAUCAUUCCATT against Serpinb11 as the sequence, how does the z-score read?
A: 0.727

Q: For GGAAAUAUCUCUGGUAAUATT against Reln, which z-score is on record?
A: -2.17 (active)

Q: Which z-score does the source give for GGUCAUUCAGUGGUGCACCTT against Skp1 here?
A: -0.00227

Q: For GGCCCUCCCAAAUCAUUUGTT against Slc30a6, which z-score is on record?
A: 0.188

Q: Which z-score does the source give for “GGAACAAGGAAGUUAAGGATT against Olfr1044” here?
A: 0.251

Q: With GGUGAUUCACAUACUUUAUTT against Vps54 as the sequence, how does the z-score read?
A: 0.612

Q: Which z-score does the source give for GGACCACAACACAAAUCUGTT against Fasl here?
A: 1.49

Q: Which z-score does the source give for GGAACCUUCAGAGCGACUUTT against Trib3 here?
A: 0.224

Q: For GGACAAUGUGAUGAAGAUUTT against Fgfr3, which z-score is on record?
A: -0.843

Q: Which z-score does the source give for GGAAAUGUUGCCGUUGUCCTT against Mfsd8 here?
A: 2.13 (active)

Q: With GGACAGCAAGACAGAAAACTT against Csf2rb2 as the sequence, how does the z-score read?
A: -0.26

Q: For CCGUAUAAACAUUUAUGAGTT against Bmp4, which z-score is on record?
A: -0.295

Q: With GGAAUGCUUAAAGCUUUAATT against Clasp2 as the sequence, how does the z-score read?
A: 0.353

Q: For GGACUAUCCUCACUCCCUUTT against Pigo, which z-score is on record?
A: -0.0578

Q: For CCUUCCUCGUGAUUCGCUATT against Lman2l, which z-score is on record?
A: -0.461

Q: With GGAUAGACAGAAAUUCUCATT against Flot1 as the sequence, how does the z-score read?
A: 1.43

Q: For GAAAAGAGUUUCCACGAGATT against Il19, which z-score is on record?
A: 0.0645

Q: For GGGCAGGUGGAUGUGGAAATT against Ryr2, which z-score is on record?
A: 0.546

Q: With GGCAUGAAUCAGUCUAUGGTT against Olfr1308 as the sequence, how does the z-score read?
A: 0.656

Q: Which z-score does the source give for GGUUUGUUUUACAAAAUGCTT against Zdhhc5 here?
A: 0.37

Q: Which z-score does the source give for GCAAUGAGGAGUAUAUGUATT against Rfx5 here?
A: 2.89 (active)

Q: For GGCCAACCUGGAGAACUUGTT against Atp6v1c2, which z-score is on record?
A: 0.441

Q: Which z-score does the source give for CCUGUACUCUAUAUUCUGUTT against Pld2 here?
A: 0.98

Q: With CCUCCUAUUUGCUUCAUUUTT against Cytip as the sequence, how does the z-score read?
A: -1.32

Q: With “GCUCAUUAACGAGAAAGUGTT against Atxn7l2” as the sequence, how does the z-score read?
A: -0.991

Q: With GCAUUAUACCUGUCAAGUUTT against Klk1b1 as the sequence, how does the z-score read?
A: 0.608

Q: For GGUUCUGGAAAGUUCUCUGTT against Sorcs2, which z-score is on record?
A: -0.0101

Q: Which z-score does the source give for GGAAGAAGCUCUAUGCUGATT against Fbxo9 here?
A: -0.589

Q: Which z-score does the source give for CGUGACCAUCAGGCUAAAGTT against Ecrg4 here?
A: 3.42 (active)

Q: For GGCCAAAGUCCAUUCAUUCTT against Olfr1120, which z-score is on record?
A: 1.31

Q: With GGAUGACCAGAACUUCAGUTT against Zfp956 as the sequence, how does the z-score read?
A: 2.84 (active)

Q: With GCCAAGAUGGUUAAAUACCTT against Ankrd34b as the sequence, how does the z-score read?
A: -1.64

Q: Which z-score does the source give for CGAGCUUUGAAAGUUUAAUTT against Pcsk2 here?
A: 0.591

Q: For GCACCUCAAAAGAAUUCAUTT against Septin10, which z-score is on record?
A: 1.42

Q: With GCCUUUAUAGUCUUAAGCATT against Ndc1 as the sequence, how does the z-score read?
A: -0.209

Q: Which z-score does the source give for GGACUUCUUCUUGUACAACTT against Capn3 here?
A: 1.03

Q: Which z-score does the source give for GCUAUGGAUCAAAGAAUUATT against Senp1 here?
A: 0.204

Q: Which z-score does the source give for GCUCAGGCAAGACUCAUUGTT against Trim45 here?
A: -0.57

Q: For GGUUAUGAUCGGCAUCGCUTT against Fam24a, which z-score is on record?
A: -1.46

Q: For GGGUAUUUUGACAAUUUGGTT against Lrig3, which z-score is on record?
A: -0.576

Q: With GGACUAUGAGCAGAUGAAGTT against Calcb as the sequence, how does the z-score read?
A: -0.217

Q: With GGCGGUACCUCUUCUUCAUTT against Aipl1 as the sequence, how does the z-score read?
A: 2.32 (active)

Q: With GAGCUCUGCAUUUGGUUAGTT against Fam98b as the sequence, how does the z-score read?
A: 0.0904

Q: With CGAGGGAUAAGAGUCUACGTT against Ubxn11 as the sequence, how does the z-score read?
A: 1.45

Q: With GGUAAAAUUGUCCAAGGAATT against Clec2i as the sequence, how does the z-score read?
A: -0.109

Q: Which z-score does the source give for GCUCUGUCUUAAGAGACUATT against Smo here?
A: 2.39 (active)

Q: With CCCACACAAUUCUCAUGGGTT against Olfr366 as the sequence, how does the z-score read?
A: 0.661

Q: With GGCCUGCUUCAAACAGUUUTT against Slc1a6 as the sequence, how does the z-score read?
A: 0.648

Q: Which z-score does the source give for CGGGAACAUAUCAGACUAATT against Mcm3ap here?
A: -0.844

Q: Which z-score does the source give for GCUUCAUGCACGGUUCUAUTT against Cib2 here?
A: 1.65

Q: Which z-score does the source give for GGAAAUAGAUCCUUUUUGATT against 2510039O18Rik here?
A: 0.861

Q: Which z-score does the source give for GCCGCUGCACUACAAUUUGTT against Trhde here?
A: 0.717

Q: Which z-score does the source give for CCACUUCCUUACGAUUGAUTT against Aadacl4fm1 here?
A: -2.09 (active)

Q: With GGGCAAUGUUUGUCACUAATT against Akr1b10 as the sequence, how does the z-score read?
A: 1.55

Q: With GCCCAUCAGAUGGCAAGAUTT against Pisd as the sequence, how does the z-score read?
A: 1.09

Q: For GGAAAAGGCCGAUUUCGUGTT against Dixdc1, which z-score is on record?
A: 0.556

Q: Which z-score does the source give for GGUAGUGGCUUGAACAGGUTT against Vmn1r201 here?
A: 0.115

Q: For GGAACUAAAUGUGAAACAUTT against Ift52, which z-score is on record?
A: -2.07 (active)

Q: Which z-score does the source give for CGUGGAAAGAAAAUUAUCATT against Psmd11 here?
A: -2.21 (active)

Q: With GGAAGUGGUGGCCAUCAAGTT against Stk25 as the sequence, how does the z-score read?
A: 1.08

Q: With GGGCAACCUGUCACAUUAUTT against Spam1 as the sequence, how does the z-score read?
A: 1.16

Q: Which z-score does the source give for CCCACAGUGCAAAAAUGACTT against Olfr663 here?
A: -2.26 (active)

Q: Which z-score does the source give for GCAGACUCCCAUGUGGAUUTT against 1700067K01Rik here?
A: 1.96

Q: For CCCUUAGGGAGUGCUGUGATT against Gc, which z-score is on record?
A: -1.85

Q: For GCCCUUAGAGAGAAUUUAUTT against Lmo2, which z-score is on record?
A: 0.63

Q: Which z-score does the source give for GGUCAUUCUUAAUUGUUCATT against Kpna6 here?
A: 0.939

Q: Which z-score does the source give for GGGAGAAGUAAGUGUUAUCTT against Npy2r here?
A: 3.86 (active)

Q: With CCUAUCUCCCUGUUCGAUATT against Rab36 as the sequence, how does the z-score read?
A: -1.01

Q: For GGUCCAGAGGAUGAACAGATT against Crcp, which z-score is on record?
A: 0.551

Q: Which z-score does the source give for CCACUCAAGCGGUAAGGAUTT against Slc22a1 here?
A: 4.16 (active)

Q: For GGACAGCUGUUUCAAUUCUTT against Il1rap, which z-score is on record?
A: -0.162

Q: With CCUAUAAAGCUCUAAAGGATT against Caprin1 as the sequence, how does the z-score read?
A: 0.115

Q: With “GGACGAGUCACACUUUGGATT against Cdyl2” as the sequence, how does the z-score read?
A: -0.328

Q: For CCAAAUCUGGUGUGAUUCATT against Arhgef4, which z-score is on record?
A: -0.923

Q: With GAUCAUCGGCAUUUUGAACTT against Il4 as the sequence, how does the z-score read?
A: -0.527

Q: For CCCUUGCCUCAAAGAUCUUTT against Tex48, which z-score is on record?
A: 0.633

Q: For GUCUCAAGUGGACUGUGAGTT against Klk1b4, which z-score is on record?
A: -2.83 (active)

Q: Which z-score does the source give for CCGACUUCGUACAAUGACCTT against Slc1a6 here?
A: 1.45

Q: With GGUGGUUUUUUGUUGUUGUTT against Lhfpl4 as the sequence, how does the z-score read?
A: 0.277

Q: Which z-score does the source give for GGAAUCCUUUUCUUUCUAATT against Slc13a1 here?
A: 0.0492

Q: Which z-score does the source give for GGAGAUGGUCUCAUUAAGCTT against Psmd13 here?
A: -1.25

Q: Which z-score does the source give for GGUCCUUUCCCAUAACCUGTT against Swap70 here?
A: -0.922

Q: For GGCUUUAAGAUCACACAAATT against Snrpa, which z-score is on record?
A: 2.09 (active)

Q: For CCGCGUGUAUAAGUUGGUGTT against Mrpl9, which z-score is on record?
A: 1.23

Q: With GGGUACCUACAUAGACAAGTT against Rps11 as the sequence, how does the z-score read?
A: 0.0651

Q: With GGUCUUCUACAACUCGGAATT against Sgpp1 as the sequence, how does the z-score read?
A: -0.146

Q: With GGGCUAUCCUUCUGAAUUUTT against Csnk1d as the sequence, how does the z-score read?
A: 1.46

Q: With “GCAUGUUUCUAAACUUAGUTT against Sh3rf2” as the sequence, how does the z-score read?
A: -0.432

Q: With GGGACCAAAGGAAACUUCATT against Eif2s3y as the sequence, how does the z-score read?
A: -0.14

Q: For CGACCUACUCUACAGCAAATT against Brinp3, which z-score is on record?
A: 2.6 (active)

Q: With GCCAGAGUGUCGAAUAUCATT against Dll4 as the sequence, how does the z-score read?
A: -0.417

Q: For GGGAUUGUAACAGCAUCCCTT against Epha6, which z-score is on record?
A: 0.594

Q: Which z-score does the source give for GGAGCAUAGAAAAGACAAUTT against Grk2 here?
A: 2.69 (active)

Q: Which z-score does the source give for GGCUGAAGCUCGACUGAAGTT against Abcf3 here?
A: 2.35 (active)

Q: For GGAAAUACCCUGAUAGCCATT against Etl4, which z-score is on record?
A: 0.215

Q: For GCCUCUGAGUUGCAUGAGUTT against Ppp2r5b, which z-score is on record?
A: -0.736

Q: With GGGUUGCUACUCACAAUGUTT against Syngr2 as the sequence, how does the z-score read?
A: 0.244

Q: With GGUAUCGUAUAUGGAGAUCTT against Kif13a as the sequence, how does the z-score read?
A: 2.12 (active)

Q: Which z-score does the source give for GGGUGACCUAAAGAAUUAATT against Ybx3 here?
A: 0.849

Q: Which z-score does the source give for GGUGGUAAUAGACAAACACTT against Ctdnep1 here?
A: -0.749

Q: Which z-score does the source give for GGAGAAUAAAACUUCCAGATT against Urod here?
A: -0.436

Q: Which z-score does the source give for GGGUGAGCAGUACAUUCAATT against Plekhg6 here?
A: 2.73 (active)

Q: Which z-score does the source give for GAUCCUCACGAAAUAGGUATT against Olfr1372-ps1 here?
A: 0.737

Q: For GGAUGGAGAGAUAAGAAAATT against Lmntd1, which z-score is on record?
A: -0.572
